Data taken from the supplement of paper PMC12636033.
± gives the standard deviation of the averaged measurements. Whole data set: some 33,000 sequences, median “E-score (rank enrichment, -0.5 to 0.5)” near -0.0068, cut for the highest 2% near 0.24. Shown is part of a subset that was picked to be rich in the highest values.

Test system: muMax20 (Max(13-93) K31hArg/K57hArg, M65Nle)
Test: PBM 8-mer E-score (E-score (rank enrichment, -0.5 to 0.5)); higher = stronger preferential binding
Description: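 Protein binding microarray (universal PBM chip covering all 10-mers in fixed probe flanks) with chemically synthesized human Max(13-93) bHLH-LZ analogs (not full-length Max) bearing noncanonical residues (hArg, Tha, Aib, Nle at 65) and aromatic Cys staples. Read-out per 8-mer (and its reverse complement): E-score (rank-based enrichment, -0.5 to 0.5) and Z-score of median probe intensity.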

Point of comparison: ATGCATTA, “PBM 8-mer E-score” value 0.28 ± 0.079. Against it:
- GAGCATGC — within error, 0.217 ± 0.12
- CTGCATTA — lower, 0.0657 ± 0.06
- AAGCATGC — within error, 0.254 ± 0.074
- ATGCATGA — within error, 0.276 ± 0.055
- GAGCAGCC — lower, -0.196 ± 0.0049
- ACAACCCC — lower, 0.0696 ± 0.03
- ATTCATTC — within error, 0.287 ± 0.035
- CTACATTC — lower, 0.0325 ± 0.15
- ATACATTG — lower, 0.125 ± 0.013
- ATTCATTG — lower, 0.148 ± 0.014
- ATACATTC — within error, 0.244 ± 0.0028
- ATTCATTA — within error, 0.177 ± 0.078
- ACGCGGGG — lower, 0.0227 ± 0.021
- CAGCTAAC — lower, -0.15 ± 0.12
- GCGCCTCA — lower, -0.0397 ± 0.1
- CCCGGTCA — lower, -0.139 ± 0.064
- AACACATG — within error, 0.317 ± 0.053
- AAAACATG — within error, 0.279 ± 0.027
- AACACATT — lower, 0.0928 ± 0.081
- AACACATC — lower, 0.0883 ± 0.011
- AAAACATT — lower, 0.127 ± 0.061
- CAAACATG — within error, 0.229 ± 0.044
- CTCTGCTA — lower, -0.193 ± 0.028
- AAGCAAAT — lower, 0.172 ± 0.025
- CGGGCGAG — lower, -0.112 ± 0.12
- AAAGCGCA — lower, 0.0206 ± 0.012
- CAAGCGCC — lower, -0.192 ± 0.11
- CAAGCGCA — within error, 0.284 ± 0.019
- GACGGTGC — lower, -0.0722 ± 0.033
- ATGCAACG — within error, 0.251 ± 0.079
- ATGCAACC — within error, 0.225 ± 0.014
- ATGCAACA — within error, 0.211 ± 0.041
- TCTTGAAA — lower, 0.0967 ± 0.01
- CGGCGCGC — lower, 0.00798 ± 0.069
- TAGTTATA — within error, 0.288 ± 0.068
- GAGTTATA — lower, 0.173 ± 0.0073
- ATGTTATA — within error, 0.193 ± 0.12
- ATGTGTTA — within error, 0.276 ± 0.076
- ATGTGTTC — lower, -0.0235 ± 0.019
- AAGTTATA — lower, 0.156 ± 0.018
- ATGTGTAG — within error, 0.239 ± 0.068
- ATGTGTGA — within error, 0.192 ± 0.13
- ATGTGTAA — within error, 0.204 ± 0.046
- ATGTGTAC — lower, 0.113 ± 0.057
- GTGTTATA — within error, 0.2767 ± 0.0021
- CTGTTATA — within error, 0.179 ± 0.097
- ATCACCAG — lower, -0.0679 ± 0.034
- GTCCCTCA — lower, -0.00891 ± 0.083
- ATAACCGG — lower, -0.0406 ± 0.073
- ATTACGGA — lower, 0.0432 ± 0.041
- ATTGCTGG — lower, -0.0565 ± 0.13
- AGGCCGGC — lower, -0.211 ± 0.028
- ATGCGGAG — lower, 0.00298 ± 0.056
- AACAACGA — lower, 0.147 ± 0.012
- GGGTCAAC — lower, -0.0771 ± 0.079
- GGGTGTTA — lower, 0.0328 ± 0.0072
- GTGTGTTA — within error, 0.268 ± 0.0066
- CTGTGTTA — lower, 0.0692 ± 0.087
- CGCGCTAA — lower, -0.0154 ± 0.16
- GTTAACAA — lower, 0.17 ± 0.0025
- GTTAACTA — within error, 0.213 ± 0.0029
- ACTAACAC — lower, 0.0454 ± 0.029
- ATTAACAA — within error, 0.246 ± 0.052
- ATTAACAG — within error, 0.0428 ± 0.24
- ATTAACTA — within error, 0.283 ± 0.017
- CTTAACAC — within error, 0.149 ± 0.092
- ATTAACTC — lower, 0.173 ± 0.0096
- ATTAACAC — within error, 0.287 ± 0.029
- AAAGCTAA — lower, -0.00207 ± 0.033
- ACCACTAG — within error, 0.0698 ± 0.15
- ATGCGATA — lower, -0.0659 ± 0.018
- GCCCTCGA — lower, -0.118 ± 0.0058
- CCGGATAA — lower, -0.0458 ± 0.13
- AGTAGGAC — lower, 0.103 ± 0.047
- AACGGCCC — lower, -0.263 ± 0.018
- AACGGCCT — within error, 0.269 ± 0.11
- AACGGCCA — lower, -0.0219 ± 0.0033
- GATCCCGA — lower, -0.329 ± 0.0063
- AATTCTTA — lower, 0.0618 ± 0.12
- ATCTGTAC — within error, 0.157 ± 0.1
- ACGTATCG — lower, -0.00982 ± 0.017
- ACGTATCT — lower, 0.0322 ± 0.12
- ACGTATTA — within error, 0.25 ± 0.076
- GCGTATTA — lower, 0.117 ± 0.082
- ACGTATCA — within error, 0.243 ± 0.11
